Inhibition data for 15 molecules are collected here from PubChem BioAssay.

Values without a mark were called inactive. No stated cut-off is given here; in the data, active means inhibition above about 30%; inactive means the rest.

For orientation: inhibition means the relative decrease from the control value, in per cent.

The nature of this experiment: growth suppression of yeast trafficking mutant, preliminary HTS, modulators of trafficking downstream of Golgi apparatus project, 1536-format plate, OD 615 nm (AID 637). The note with it: yeast transport mutant growth, absorbance 615 nm, 18 h; stronger effect = higher value.
In the case of `CCOC(=O)c1nnc2cc(-c3ccc(Br)cc3)nn2c1C`, the inhibition is -5.24%.

`COc1cccc(C(=O)Nc2c(C(N)=O)oc3ccccc23)c1`: the inhibition is 3%.

Turning to `CCn1c(CNc2ccc(OC)cc2)nnc1SCC(=O)c1ccc(OC)cc1`, the inhibition was 0.33%.

On to `COc1ccc(Br)cc1C1N2CC3(C)CN1CC(C)(C2)C3=O` (stereo not given), for which the inhibition was -3.61%.

Regarding `CCOC(=O)c1sc(NC(=O)CSc2n[nH]c(-c3ccccc3)n2)c(C#N)c1C`, the inhibition is 2.38%.

`CCOC(=O)N1CCN(CCC(=O)c2ccc(Cl)cc2)CC1`: the inhibition is -6.51%.

Regarding `CCOC(=O)c1c(C)oc2c1c(C(c1ccncc1)N1CCOCC1)c(O)c1ccccc12` (stereo not given), the inhibition is -3.49%.

Regarding `Cc1c(NC(=O)c2ccc(=O)oc2)c(=O)n(-c2ccccc2)n1C`, the inhibition is -0.32%.

For `CCOc1ccccc1-n1nnnc1SCC(=O)Nc1cc2oc3ccccc3c2cc1OC`, the inhibition is -9.05%.

Turning to `CC1=C(C(=O)OC2CCCCC2)C(c2ccc(C)o2)C2=C(CC(C)(C)CC2=O)N1` (stereo not given), the inhibition was -7.83%.

With `Cc1nc2ccccc2c(=O)n1NC(=O)c1c(O)c2c(n(CC(C)C)c1=O)CCCC2`, the inhibition is 9.35%.

On to `COc1ccc(C2=NOC(C(=O)Nc3cc(Br)ccc3O)C2)cc1OC` (stereo not given), for which the inhibition was 1.8%.

In the case of `Cc1ccc(NC(=O)c2oc3ccc(S(=O)(=O)N4CCOCC4)cc3c2C)cc1C`, the inhibition was 2.54%.

Regarding `Cc1nn(-c2nc3ccccc3s2)c(C)c1Oc1ccccc1O`, the inhibition is -0.63%.

As for `Cc1ccc(S(=O)(=O)c2cc3c(=O)n4ccccc4nc3n(CC3CCCO3)c2=N)cc1C` (stereo not given), the inhibition was 2.95%.
